TGFb inhibitor = blocks TGF-b signaling | HepG2 CAGA-GFP TGF-b/SMAD3 reporter, GFP fluorescence, 18 h; TGF-beta stimulated, 500 pg/mL final | Potency, µM (doses to about 46.1 µM), for inactives: at the highest dose activity, negative = inhibition, hits mostly inhibitors | 410,000 tested, 1.2% active; further: potency means the concentration at half of the fitted maximal effect; on the % scale 0 is the no-effect control and ±100 the full control effect; nearly all actives have a fitted effect of over 65% in size
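Read-out: total well GFP (ex488/em500-530) summed from mean per-cell fluorescence. Cells: HEPG2 CAGA-GFP, 1% FBS DMEM, 18 h at 37 degrees C with 500 pg/mL final TGF-beta. Unstimulated wells served as the full-inhibition control; stimulated DMSO wells = 0%.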
IL-1B inflam inh = inflammasome signaling inhibition, IL-1 beta readout | 360,000 tested, 4.7% active | activity change, % at 57.5 µM | AID 743279 | THP-1 LPS/ATP IL-1B secretion, AlphaLISA, 16 h; active compounds read low; in the data active means activity change below about -50%; inconclusive means mostly about -30% to -49%; further: on the % scale 0 is the no-effect control and ±100 the full control effect
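THP-1 cells pretreated 1 hr with compounds (up to 57.5 uM final), then stimulated with LPS (250 ng/mL final) plus ATP (1.25 mM final); secreted IL-1B measured by AlphaLISA after 16 hr, decreased signal indicating inhibition.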
HepG2 tox = kills HepG2 cells in TGF-b inhibitor counter-screen; HepG2 CAGA-GFP viability, ATP luminescence, 18 h; Potency, µM (titrated, usually from 46.1 µM), for inactives: at the highest dose activity change, negative = cytotoxicity, most hits filed as cytotoxic; 410,000 tested, 0.76% active; AID 588856; further: potency means the concentration at half of the fitted maximal effect
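CellTiter-Glo luminescence gave cytotoxicity after 18 hours at 37 degrees C. The cells were HepG2 CAGA-GFP in 1% FBS DMEM, stimulated with 500 pg/mL TGF-beta after compound addition. %Activity was normalised to no-cell wells (complete cell-killing) and DMSO (no toxicity), and curves were fitted and classified.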
S2 tox = cell viability loss in ATXN counter-screen; Potency, µM (series often up to 56.7 µM), hits mostly cytotoxic; S2 cells (HEK-293 line with an ATXN2-luciferase reporter) viability, CellTiter-Fluor protease fluorescence, 24 h; 400,000 tested, 0.49% active; further: potency means the concentration at half of the fitted maximal effect; nearly all actives have a fitted effect of over 40% in size
ATXN2 expr inh = reduces ATXN2 reporter expression in HEK-293 cells | 360,000 tested, 0.72% active | AID 1745845 | Potency, µM (doses to about 57 µM), for the others: at the top dose activity change, negative = inhibition, hits mostly inhibitors | HEK-293 ATXN2-luciferase reporter, luminescence, 24 h; further: potency means the concentration at half of the fitted maximal effect; on the % scale 0 is the no-effect control and ±100 the full control effect; nearly all actives have a fitted effect of over 55% in size
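ATXN2-luciferase reporter cells (luciferase flanked by upstream and downstream ATXN2 gene portions) were treated 24 h at 37 °C with compounds at up to 57 uM. SteadyGlo luminescence gave expression; GF-AFC fluorescence gave viability.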
* hit, by the source's call; i = inactive; ? = inconclusive; nt = no result shown; ! = not confirmed by another sample. An excerpt weighted towards active compounds, which were near 5.7% of everything screened. Unless noted, the call rests on the fitted dose curve; in most records, active means well fitted curve in the direction sought with a large enough effect; inconclusive means small, poorly fitted or top-dose-only effect, or another doubt; inactive means no such curve, though single readings can be large; an effect the other way counts as inactive or inconclusive.

SMILES | TGFb inhibitor | IL-1B inflam inh | HepG2 tox | S2 tox | ATXN2 expr inh
Cc1c2cnn(CC(=O)NCc3ccc(F)cc3)c(=O)c2c(C)n1Cc1cccc(Cl)c1 | -54% | nt | -20% | nt | nt
Cc1ccc(OCc2ccc(C(=O)NCc3cccnc3)cc2)cc1C | ? | -54* | 1% | i | nt
CCN(C(=O)c1nn(-c2ccc(OC)c(Cl)c2)c(=O)c2c1c1ccccc1n2C)c1cc(OC)ccc1OC | -12% | nt | -14% | ? | -2%
O=C(Nc1ccc(Br)cc1)c1cc(S(=O)(=O)NC2CCCC2)ccc1F | ? | nt | -61% | ? | ?
CCN(CC)CC(O)Cn1c(C)c(-c2ccccc2)c2cc([N+](=O)[O-])ccc21 (centres undefined) | ? | -77* | -103% | i | ?
Cc1ccc(CNC(=O)CNC(=S)N(Cc2ccccc2)Cc2ccccc2F)cc1 | ? | -69* | -35% | ? | ?
Cc1sc2ncnc(N3CCN(Cc4ccccc4)CC3)c2c1-c1ccc(F)cc1 | 1% | -55* | 1% | i | -24%
Cc1ccc2oc(C(=O)NCC(c3ccc(Cl)cc3)N3CCOCC3)c(C)c2c1 (centres undefined) | -10% | nt | -1% | nt | ?
C#CCN(C[C@H]1[C@H](OC(=O)NC2CCCC2)[C@H](OC(=O)NC2CCCC2)C[C@@H](C(=O)OC)[C@H]1C(=O)OC)S(=O)(=O)c1ccc(C)cc1 | ? | -60* | -17% | nt | -20%
N=C1S/C(=C\c2ccc(-c3cccc(Cl)c3)o2)C(=O)N1c1nccs1 | ? | -14 | 2% | 5.6µM* | 3.5µM*
COC(=O)c1ccc(OCC2c3cc(OC)c(OC)cc3CCN2C(=O)c2cccc(C)c2)cc1 (centres undefined) | ? | nt | -15% | i | ?
O=C(Cn1ccn(-c2ccc(F)c(F)c2)c(=O)c1=O)NCc1ccccc1 | 2% | nt | -23% | nt | nt
COc1ccccc1/C=C/C1(C(=O)NC2CCCC2)CC(=O)N1c1ccc(F)cc1 (centres undefined) | ? | -89* | -27% | nt | 18µM*
O=C(NCc1ccccc1CN1CCCC1)C1CCN(S(=O)(=O)c2ccc(F)c(F)c2)CC1 | -11% | -51* | -16% | i | -1%
CCc1nn(CC(=O)N2CCN(c3cccc(C)c3)C(C)C2)c(=O)c2cc3sccc3n12 (centres undefined) | -31% | nt | -8% | nt | nt
COCCn1c(SCC(=O)N2CCc3ccccc3C2)nc2cc(Cl)ccc2c1=O | -10% | -76* | -5% | ? | -8%
CN(C)c1ccc(C(=O)NCc2ccc3c(c2)CCN3C(=O)c2ccccc2)cc1 | 9% | nt | -11% | nt | nt
O/N=C(/C[n+]1cccc(Br)c1)c1ccc2ccccc2c1 | 1% | nt | -27% | nt | nt
CCOc1cc(/C=N\NC(=O)c2ccc(NC(=O)CC)cc2)ccc1OC(=O)c1ccccc1 | 0% | -11 | -2% | ? | 20µM*
Cc1ccccc1OCCNC(=O)/C=C/c1ccc([N+](=O)[O-])cc1 | 4% | -70* | 5% | i | -18%
CCN(CC)CCCN=C1N[C@@H](c2cccc(C(F)(F)F)c2)C(C(=O)OC)=C(C)N1CC | ? | -26 | -113% | 22µM* | ?
O=C(CSC1=NCCS1)N1CCCC1 | -25% | 3 | 1% | i | 12%
CC(C)COc1cccc(C(=O)Nc2ccc(-c3nc4ncccc4o3)cc2)c1 | 0% | nt | 3% | i | 2%
CC(C)(C)c1ccc(-n2ncc3c2CCCC3NC(=O)CCN2CCCC2=O)cc1 (centres undefined) | -24% | 18 | nt | i | nt
COc1ccccc1CN(C)CC(=O)Nc1ccccc1-c1ccccc1 | 0% | -82* | 2% | i | -17%
C/C(=N\NC(=O)c1ccccn1)c1ccc(Cl)cc1 | -2% | nt | -2% | i | -6%
Cc1ccc(SCC(=O)Nc2ccc3oc(-c4cccc(C)c4)nc3c2)cc1 | 0% | nt | -19% | i | 8%
C=CCOc1ccc(C[C@H](N)C(=O)NC[C@H]2O[C@@H](n3cnc4c(N)ncnc43)[C@H](O)[C@@H]2O)cc1 | -13% | -14 | 1% | i | -5%
CN(C)c1ccc(/C=C2/C[N+](C)(C)C/C(=C/c3ccc(N(C)C)cc3)C2=O)cc1 | 0% | -98* | 13µM* | 13µM* | -12%
CCN(CC)C(=O)CC(c1ccc(N(C)C)cc1)c1c(OC)cc(OC)c2ccc(=O)oc12 (centres undefined) | 2% | -11 | 3% | ? | -13%

Screening data from PubChem.
